# This is a sample that favours compounds with a hit; in the whole collection about 6.9% have one here.
# HP1b binding inh – inhibitors of HP1-beta chromodomain binding to methylated histone tails; 390,000 compounds, 0.56% hits; P83916; AlphaScreen HP1-beta / biotin-H3K9me3 peptide binding; Potency, µM (highest dose often 114 µM), for inactives: at the highest dose activity change, negative = inhibition, hits mostly inhibitors; further: nearly all actives have a fitted effect of over 70% in size
#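 AlphaScreen: HP1-beta (50 nM) preformed 30 min with biotin-H3(1-18)K9me3 peptide (50 nM) in PBS pH 7.4, 0.01% Tween-20. Compound added for 30 min at RT, then streptavidin donor/nickel chelate acceptor beads (10 ug/mL) for 30 min.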
# JMJD2A Tudor – JMJD2A Tudor domain (human) inhibition. O75164. AlphaScreen JMJD2A-Tudor / H3K4me3 peptide binding. Potency, µM (highest dose often 114 µM), inactives show top-dose activity change, negative = inhibition, hits mostly inhibitors. 390,000 compounds, 4.4% hits; further: on the % scale 0 is the no-effect control and ±100 the full control effect; nearly all actives have a fitted effect of over 50% in size
# VDR inh – blocks the human vitamin D receptor | VDR-SRC2-3 peptide fluorescence polarization, 2 h | P11473 | 400,000 compounds, 0.93% hits | Potency, µM, inactives show max response, negative = inhibition, usual class: inhibitors; further: on the % scale 0 is the no-effect control and ±100 the full control effect
#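 VDR–SRC2-3 interaction, FP format. Cmpds 23 nl via pintool, brief spin, 2 h ambient incubation.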
# PLK1 PBD block – blocks phosphopeptide binding to human PLK1 polo-box domain; P53350; Potency, µM, for inactives: max response, negative = inhibition, hits mostly inhibitors; Plk1 PBD binding of FITC phosphopeptide, fluorescence polarization; 360,000 compounds, 2.8% hits; further: series mostly up to about 57 µM; on the % scale 0 is the no-effect control and ±100 the full control effect; nearly all actives have a fitted effect of over 65% in size
# BAZ2B inh – blocks human BAZ2B; Q9UIF8; AlphaScreen BAZ2B-H3K14Ac peptide displacement; Potency, µM (doses to about 114 µM), inactives show top-dose activity change, negative = inhibition, hits mostly inhibitors; 360,000 compounds, 4.4% hits; AID 504333; further: on the % scale 0 is the no-effect control and ±100 the full control effect; nearly all actives have a fitted effect of over 60% in size
#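 Inhibition is scored as reduced AlphaScreen emission. The BAZ2B/b-H3(5-23)K14Ac complex (50 nM each) in PBS pH 7.4, 0.01% Tween-20 meets compound (up to 110 uM) for 30 min at RT before bead addition.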
# L3MBTL1 inh – inhibitors of human L3MBTL1 | Q9Y468 | 230,000 compounds, 0.66% hits | Potency, µM (series often up to 57.1 µM), for the others: at the highest dose activity, negative = inhibition, usual class: inhibitors | AlphaScreen L3MBTL1–H3K9me1 peptide binding; further: on the % scale 0 is the no-effect control and ±100 the full control effect; nearly all actives have a fitted effect of over 60% in size
# Target sequence (Q9Y468 whole entry, looked up): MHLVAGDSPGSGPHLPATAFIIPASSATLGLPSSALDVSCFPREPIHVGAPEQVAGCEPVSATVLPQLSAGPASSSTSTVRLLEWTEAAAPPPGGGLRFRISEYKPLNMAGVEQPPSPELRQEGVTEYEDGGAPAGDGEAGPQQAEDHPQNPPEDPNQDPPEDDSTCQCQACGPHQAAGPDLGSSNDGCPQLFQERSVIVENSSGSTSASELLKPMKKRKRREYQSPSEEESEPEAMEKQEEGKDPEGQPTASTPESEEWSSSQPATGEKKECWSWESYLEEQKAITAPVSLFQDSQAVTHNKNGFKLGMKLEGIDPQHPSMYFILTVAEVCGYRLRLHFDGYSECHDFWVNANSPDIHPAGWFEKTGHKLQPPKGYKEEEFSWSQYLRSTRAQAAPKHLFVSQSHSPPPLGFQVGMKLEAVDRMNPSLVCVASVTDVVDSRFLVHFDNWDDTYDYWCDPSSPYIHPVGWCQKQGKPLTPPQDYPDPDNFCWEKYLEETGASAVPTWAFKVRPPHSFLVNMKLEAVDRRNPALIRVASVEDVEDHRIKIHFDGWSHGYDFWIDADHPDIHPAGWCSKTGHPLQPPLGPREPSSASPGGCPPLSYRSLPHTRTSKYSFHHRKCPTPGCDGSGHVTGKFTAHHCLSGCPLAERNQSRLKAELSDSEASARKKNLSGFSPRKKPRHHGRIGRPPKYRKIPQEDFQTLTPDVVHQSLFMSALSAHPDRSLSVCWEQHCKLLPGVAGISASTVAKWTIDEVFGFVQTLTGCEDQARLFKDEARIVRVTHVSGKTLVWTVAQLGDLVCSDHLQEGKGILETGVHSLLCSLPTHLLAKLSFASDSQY
#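 L3MBTL1 50 nM + b-AHA-H3(1-15)K9me1 75 nM, 30 min RT; compound added, 30 min RT; streptavidin donor/Ni-chelate acceptor beads 10 ug/mL each final, 30 min RT dark; AlphaScreen read.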
# Numbers without * were called inactive; ? = inconclusive; / = no result given; [ ] = dose if it differs, or a comment. The call rests on the fitted dose curve; in most records, active means well fitted curve in the direction sought with a large enough effect; inconclusive means small, poorly fitted or top-dose-only effect, or another doubt; inactive means no such curve, though single readings can be large; an effect the other way counts as inactive or inconclusive. Potency means the concentration at half of the fitted maximal effect.
SMILES,HP1b binding inh,JMJD2A Tudor,VDR inh,PLK1 PBD block,BAZ2B inh,L3MBTL1 inh
CC(C)CC(=O)N1CCN(c2ccc(NC(=O)c3ccco3)cc2)CC1,26%,-7%,2%,1%,-14%,/
C=CCn1c(=S)[nH]c2scc(-c3cccs3)c2c1=O,34%,-23%,-7%,-11%,-36%,/
COc1ccc(NC(=O)C2(c3cccs3)CCOCC2)cc1Cl,34%,-8%,18%,/,-2%,/
COc1ccc(-c2nnc3sc(C(C)N4C(=O)c5ccccc5C4=O)nn23)cc1 (stereo not drawn),0%,18µM*,?,24µM*,-6%,-21%
Cc1sc(N/N=C/c2cccnc2)nc1-c1ccccc1,-7%,50µM*,-7%,-10%,?,-19%
O=c1c(-c2ccc(F)cc2)nc2cnc(N3CCOCC3)nc2n1CCc1ccccc1,/,/,-2%,/,/,/
O=C(O)c1cc(O)c2c(c1)[C@@H]([C@H]1c3cc(C(=O)O)cc(O)c3C(=O)c3c(O[C@@H]4O[C@H](CO)[C@@H](O)[C@H](O)[C@H]4O)cccc31)c1cccc(O[C@@H]3O[C@H](CO)[C@@H](O)[C@H](O)[C@H]3O)c1C2=O,1.3µM*,0.89µM*,-20%,2.7µM*,/,0.11µM*
O=C(Nc1cccc(NC(=O)c2cccc(F)c2)n1)c1cccc(F)c1,20%,0%,8%,4%,-2%,/
COc1ccccc1C(=O)Nc1cccc(C(=O)OCc2cc(=O)n3cc(C)sc3n2)c1,-5%,-19%,-1%,/,-14%,/
CC1CCc2cc(F)cc3c2N1C(=O)C(C(=O)Nc1cnccn1)C3=O (stereo not drawn),-17%,-18%,-8%,/,/,/
Cc1ccc(N2C3=C(C(=O)CC(C)(C)C3)C(c3cn(C)nc3C)C3=C2CC(C)(C)CC3=O)cc1,-15%,-33%[11.4 µM],20µM*,3.8µM*,/,/
C=CCc1cc(Cl)ccc1OCCOCCNC(C)CC (stereo not drawn),?,1.4µM*,-3%,2%,50µM*,8%
O=C(NCc1cccnc1)c1cccc2c1C(=O)N(Cc1cccnc1)C2,18%,?,-13%,-7%,-9%,/
CCCCC[C@@H]1C=C(C(=O)O)[C@H](c2ccc(Cl)c(Cl)c2)N1S(=O)(=O)c1ccc(C)cc1,34%,?,?,27µM*,/,-11%
O=C(CC1CCCCC1)NCc1ccccn1,30%,-9%,6%,-2%,-5%,/
NC(=O)CSc1ccc2nnc(-c3ccncc3)n2n1,12%[57 µM],-8%[57.1 µM],-20%,/,/,/
COc1ccc(NC(=O)c2ccc(-c3ccc(-c4noc(C)n4)cc3C)cc2)cc1N1CCN(C)CC1,?,45µM*,11%,-9%,35µM*,-18%
O=C1OC(c2ccccc2)=C/C1=C/c1cccs1,-8%,?,2%,2%,10µM*,-24%
COc1ccc(C2(N3CCN(c4cc(C)ccc4C)CC3)C(=O)c3ccccc3C2=O)cc1,-15%,?,0%,/,?,/
O=C(CCNc1cccc(F)c1)c1cccc([N+](=O)[O-])c1,-38%,?,89µM*,?,35µM*,-1%
COC(=O)C1=C(C)N(Cc2ccc(OC)c(OC)c2)C(=O)C1,6%,-28%[11.4 µM],4%,21µM*,-9%,3%
O=c1c(Cc2ccccc2)c(O)nc2n1CCS2,29%,0%,-8%,-4%,10%[57.1 µM],-4%
COCCn1c(=O)c(-c2cc(F)cc(F)c2)nc2cnc(N3CCN(C)CC3)nc21,/,/,-4%,/,/,/
CC(C)c1cc(Cn2c3ccccc3c(=O)n2C(C)Cn2cc(CCCC#N)nn2)on1 (stereo not drawn),/,/,/,-4%,/,/
CCOC(=O)C1(CCc2ccccc2)CCN(C(=O)c2cnc(C)cn2)CC1,27%,-12%,-3%,-12%,-1%,5%
SMILES,HP1b binding inh,JMJD2A Tudor,VDR inh,PLK1 PBD block,BAZ2B inh,L3MBTL1 inh
Cc1ccc(OCC(=O)Nc2ccc(S(=O)(=O)N(Cc3ccccc3)c3ccccc3)cc2)cc1,24%,-7%,6%,/,-9%,/
Cc1ccc(S(=O)(=O)N2[C@@H](c3ccc(C(C)(C)C)cc3)C(C(=O)O)=CC[C@H]2c2ccc(Cl)c(Cl)c2)cc1,4%,-30%,2%,27µM*,/,-6%
CCN(c1ccccc1)S(=O)(=O)c1cc(C(=O)O)ccc1C,8%,-24%,-7%,-25%,50µM*,?
Cc1ccc2c(c1)c1c(n2C)-c2[nH]ncc2CC1,?,?,24%,6%,45µM*,-7%
Cc1ccc(Cn2c(C)c3cnn(CC(=O)NCCc4ccc(Cl)cc4)c(=O)c3c2C)cc1,19%,-17%,-9%,/,0%,/
O=C(O)c1cccc(N2C(=O)C3C4C=CC(C4=C(c4ccccc4)c4ccccc4)C3C2=O)c1 (stereo not drawn),-25%,-2%[11.4 µM],1%,30µM*,56µM*,?
CCC(C)NC(=O)c1sc2nc3n(c(=O)c2c1C)CCC3 (stereo not drawn),41%,-9%,14%,/,-2%,/
O=C(NCCC1=CCCCC1)c1ccc2c(c1)ncn2-c1cccc(Cl)c1,29%,-26%,15%,/,-10%,/
O=C(NCCN1CCOCC1)C1(C(F)(F)F)C/C(=C\CCO)CCCO1 (stereo not drawn),30%,6%,-12%,/,/,/
O=C(O)c1cccc(-n2cccc2C=C2C(=O)c3ccccc3C2=O)c1,-8%,?,9%,?,?,/
COc1cc2c(c(Br)c1N)-c1cc(Br)c(N)cc1C2=O,/,/,/,-18%,/,/
C[C@H](NC(=O)c1nc[nH]c1C(=O)N1CCNCC1)C(=O)OCc1ccccc1,9%,35µM*,-5%,-1%,56µM*,3%
C/C(=N\NS(=O)(=O)c1ccc([N+](=O)[O-])cc1)c1cccs1,-5%,?,?,27µM*,?,/
C/C(=N\N=c1/scc(C)n1Cc1ccco1)c1cccc([N+](=O)[O-])c1,?,25µM*,-4%,-4%,10µM*,?
FC(F)(F)c1cnc(Nc2ccc(N3CCOCC3)cc2)c(Cl)c1,?,?,25%,-2%,35µM*,-24%
COc1ccc2c(c1)O[C@@H](c1cccc(C(F)(F)F)c1)[C@H](OC(=O)NS(=O)(=O)c1ccc(F)cc1)C2=O,/,/,-3%,/,/,/
CCC(c1nnnn1Cc1ccccc1)N1CCN(C(=O)c2ccco2)CC1 (stereo not drawn),24%,17%,-3%,-5%,15%,-12%
Cc1cc(/C=C2\SC(=S)NC2=O)c(C)n1-c1cccc(O)c1,?,-32%[11.4 µM],-20%,?,50µM*,-29%
O=c1cc(-c2ccccc2Cl)oc2c(NS(=O)(=O)c3cc(Cl)cc(Cl)c3O)ccc(O)c12,-32%,56µM*,32µM*,15µM*,50µM*,-23%
NC(=O)c1ccc(/C=N/O)nc1,21%,18µM*,10%,-6%,32µM*,?
COCCN1Cc2cccc(C(=O)Nc3ccc(C)cc3C)c2C1=O,37%,-3%,4%,/,/,/
O=C(Cc1cnc2ncnn2c1)N1CCc2c([nH]c3ccccc23)C1c1ccccc1F (stereo not drawn),11%,-32%,-6%,1%,-17%,-12%
NNc1nc(Nc2ccc([N+](=O)[O-])cc2)nc(N2CCCCCC2)n1,109%,56µM*,-9%,-6%,28µM*,-19%
O=C(CCN1CCN(c2ccccc2)CC1)N/N=C/c1ccc(O)c(O)c1O,28µM*,40µM*,-15%,11µM*,8.9µM*,5.6µM*

# High-throughput results as filed in PubChem.
